Results from PubChem BioAssay (NCATS).
Where “and” joins values, the source holds several entries; their conditions need not be identical. Equal values may be shown once. Results filed as inconclusive are left out. Some structures have more than one record in an assay (separate samples or runs), and their calls can disagree. Calls of active or inactive are those of the source. Calls follow the shape of the dose curve; as a rule, active = well fitted inhibition curve with a large enough effect; inconclusive = small, poorly fitted or top-dose-only effect; inactive = flat fitted curve, though single readings scatter.

Legend:
CRL-7250 = normal cell line; assay: Cytotoxic Profiling of Annotated Libraries Using Quantitative High-Throughput Screening (AID 1296008); conditions: Five cell lines viability, CellTiter-Glo ATP luminescence, 48-72 h; max response: stronger effect = lower value; also: potency is read from the fitted curve at half-maximal effect; as to max response: % is scaled to controls: 0 for no effect and ±100 for the full control effect
Summary of the method: (§1)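 Compounds were pin-transferred onto cells and incubated 48 or 72 hr at 37 degree Celsius, 95% humidity. CellTiter-Glo was added, plates sat 10 min at room temperature, then ATP-coupled luminescence was imaged as the viability read-out.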

HaCat [1] = assay: as above; conditions: Five cell lines viability, CellTiter-Glo ATP luminescence, 48-72 h; max response: stronger effect = lower value
Summary of the method: as §1

KB-3-1 = assay: as above; conditions: Five cell lines viability, CellTiter-Glo ATP luminescence, 48-72 h; max response: stronger effect = lower value
Summary of the method: as §1

NIH3T3 = assay: as above; conditions: Five cell lines viability, CellTiter-Glo ATP luminescence, 48-72 h; max response: stronger effect = lower value
Summary of the method: as §1

HACAT [2] = assay: qHTS assay to identify novel small-molecules to repurpose for Merkel cell carcinoma treatment (AID 1296009); conditions: MCC and control cell lines, CellTiter-Glo viability, 72 h; at 44.8 µM (top of the series) unless noted; as to activity change, negative = cytotoxicity: % is scaled to controls: 0 for no effect and ±100 for the full control effect
Summary of the method: (§2)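 Luminescence from CellTiter-Glo, read 10 min after addition at room temperature, reported viability following a 72 hr, 37 degree celsius treatment with NPC or MIPE compounds in titration; values normalized to plate controls.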

MCC-13 = assay: as above; conditions: MCC and control cell lines, CellTiter-Glo viability, 72 h; series mostly up to 46 µM
Summary of the method: as §2

TAB165 = assay: qHTS profiling for inhibitors of Plasmodium falciparum proliferation (AID 504749);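 also: 0% = DMSO vehicle and full inhibition = artemisinin control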; conditions: P. falciparum in erythrocytes, SYBR Green DNA, 72 h; series mostly up to 28.7 µM
Summary of the method: (§3)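 Fluorescence of SYBR Green-bound parasite DNA, read at 485/535 nm, served as the growth measure. Infected erythrocytes were cultured with compound 72 h; artemisinin (0.29 uM) and DMSO wells defined the normalization range.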

W2 = assay: as above; conditions: P. falciparum in erythrocytes, SYBR Green DNA, 72 h; series mostly up to 28.7 µM
Summary of the method: as §3

HEK293T = assay: qHTS assay to identify novel small-molecules to repurpose for Merkel cell carcinoma treatment (AID 1296009); conditions: MCC and control cell lines, CellTiter-Glo viability, 72 h; at 44.8 µM (top of the series) unless noted; as to activity change, negative = cytotoxicity: % is scaled to controls: 0 for no effect and ±100 for the full control effect
Summary of the method: as §2
Also: nearly all actives have a fitted effect of over 60% in size.

CC[C@H](NC(=O)[C@H](C)NC)C(=O)N1C[C@@H](O)C[C@H]1Cc1c(-c2[nH]c3cc(F)ccc3c2C[C@H]2C[C@H](O)CN2C(=O)[C@H](CC)NC(=O)[C@H](C)NC)[nH]c2cc(F)ccc12
inactive: outcome (CRL-7250) | outcome (HaCat [1]) | outcome (KB-3-1) | outcome (NIH3T3) | outcome (HACAT [2]) | Potency (MCC-13)

CO[C@H]1C=CO[C@@]2(C)Oc3c(C)c(O)c4c(O)c(c(C=NN5CCN(C)CC5)c(O)c4c3C2=O)NC(=O)C(C)=CC=C[C@H](C)[C@H](O)[C@@H](C)[C@@H](O)[C@@H](C)[C@H](OC(C)=O)[C@H]1C
inactive: max response (CRL-7250) -4.52% | outcome (HaCat [1]) | max response (KB-3-1) 0.835% | max response (NIH3T3) -3.12% | outcome (HACAT [2]) inactive [at 9.27 µM] | activity change, negative = cytotoxicity (MCC-13) -0.156% [at 9.22 µM]

CCC[C@H](N[C@@H](C)C(=O)N1[C@@H]2CCCC[C@H]2C[C@H]1C(=O)O)C(=O)OCC
inactive: max response (CRL-7250) 2.7% | outcome (HaCat [1]) | max response (KB-3-1) -1.21% | max response (NIH3T3) -10.8% | outcome (HACAT [2]) | Potency (MCC-13)

COc1ccc2c(c1)c(C1=C(c3c[nH]c4ccccc34)C(=O)NC1=O)cn2CCCN(C)C
inactive: outcome (CRL-7250) | outcome (HaCat [1]) | max response (KB-3-1) -14.8% | max response (NIH3T3) 4.3% | outcome (HACAT [2]) | Potency (MCC-13)

N#Cc1c(N(CC(=O)O)CC(=O)O)sc(C(=O)O)c1CC(=O)O
inactive: Potency (TAB165) | Potency (W2) | outcome (CRL-7250) | outcome (HaCat [1]) | max response (KB-3-1) -1.51% | max response (NIH3T3) -3.52% | outcome (HACAT [2]) | outcome (HEK293T) | Potency (MCC-13)

C[C@@H](O)[C@H]1C(=O)N2C(C(=O)OCOC(=O)C(C)(C)C)=C(SC3CN(C4=NCCS4)C3)[C@H](C)[C@H]12
inactive: max response (CRL-7250) 0.148% | outcome (HaCat [1]) | max response (KB-3-1) 8.8% | outcome (NIH3T3) | outcome (HACAT [2]) | outcome (HEK293T) | Potency (MCC-13)

CCC(c1ccc(O)cc1)C(CC)c1ccc(O)cc1 (configuration not stated)
inactive: outcome (CRL-7250) | outcome (HaCat [1]) | max response (KB-3-1) 9.65% | outcome (NIH3T3) | outcome (HACAT [2]) | Potency (MCC-13)

NC(=O)c1ccc(N(C(N)=O)c2c(F)cccc2F)nc1-c1ccc(F)cc1F
inactive: max response (CRL-7250) -5.46% and 0.374% | max response (HaCat [1]) -19.1% and -25.7% | max response (KB-3-1) 7.33% | outcome (KB-3-1) | max response (NIH3T3) 4.54% | outcome (NIH3T3) | Potency (MCC-13)

CCCCC(C=O)NC(=O)C(CC(C)C)NC(=O)OCc1ccccc1 (configuration not stated)
inactive: max response (CRL-7250) -8.38% | outcome (HaCat [1]) | max response (KB-3-1) -12% | max response (NIH3T3) -21.8% | outcome (HACAT [2]) | Potency (MCC-13)

O=c1cc(-c2ccc(O)c(O)c2)oc2cc(O)cc(O)c12
inactive: max response (CRL-7250) 4.28% | outcome (HaCat [1]) | outcome (KB-3-1) | max response (NIH3T3) 3.33% | outcome (HACAT [2]) | outcome (HEK293T) | Potency (MCC-13)

CN(C)c1ccc(-c2nc3ncc(Cl)c(N4CCN(CC(=O)Nc5nccs5)CC4)c3[nH]2)cc1
inactive: max response (CRL-7250) -24% | outcome (HaCat [1]) | outcome (KB-3-1) | outcome (HACAT [2]) inactive [at 17.4 µM] | Potency (MCC-13)
active: Potency (KB-3-1) 2000 nM

CN1c2ccccc2C(=O)N2CCc3c([nH]c4ccccc34)C21 (configuration not stated)
active: Potency (KB-3-1) 5170 nM
inactive: max response (CRL-7250) 4.95% | max response (HaCat [1]) -3.12% | max response (KB-3-1) 1.03% | max response (NIH3T3) -8.68% | Potency (MCC-13)

N#CC(c1ccnc(NCCc2cccnc2)n1)c1nc2ccccc2s1 (configuration not stated)
inactive: max response (CRL-7250) -3.29% | outcome (HaCat [1]) | max response (KB-3-1) 8.21% | max response (NIH3T3) -3.33% | outcome (HACAT [2]) | Potency (MCC-13)

CN(C)c1ccccc1CN1CCCN(Cc2ccccc2N(C)C)C1c1ccncc1
inactive: outcome (CRL-7250) | outcome (HaCat [1]) | outcome (KB-3-1) | max response (NIH3T3) -1.17% | outcome (HACAT [2]) | Potency (MCC-13)

CNC(=O)c1ccc2c(C(=Nc3cccc(CN(C)C)c3)c3ccccc3)c(O)[nH]c2c1
inactive: max response (CRL-7250) -0.775% and -15% | max response (HaCat [1]) 0.629% | outcome (HaCat [1]) | outcome (KB-3-1) | outcome (HACAT [2]) | Potency (MCC-13)
active: Potency (NIH3T3) 16.6 µM and 8.2 µM

CC(=O)Nc1cccc(-n2c(=O)n(C3CC3)c(=O)c3c(Nc4ccc(I)cc4F)n(C)c(=O)c(C)c32)c1
active: Potency (CRL-7250) 164 nM | Potency (HaCat [1]) 3.32 µM and 5.17 µM | Potency (NIH3T3) 418 nM and 259 nM
inactive: max response (KB-3-1) -5.06% and 7.25%

N#CC(=C1Nc2ccccc2S1)c1ccnc(OCc2ccc(CN3CCOCC3)cc2)n1
inactive: max response (CRL-7250) 4.11% | outcome (HaCat [1]) inactive; activator | max response (KB-3-1) -1.84% | max response (NIH3T3) -8.13% | outcome (HACAT [2]) inactive; activator | Potency (MCC-13)
